{
  "source": "ChEMBL document CHEMBL3988442",
  "about": "“University of Dundee, Small-Polar-MMV Screening Library” (2021)",
  "note": "About 1,200 (3.2%) of roughly 38,000 compounds showed an effect of 50% or more. The median lay at about -58%. For the sample, strong results were picked, then their nearest neighbours and some compounds at random.",
  "data": [
    {"test_system": "Plasmodium falciparum", "assay": "Calibr Malaria Delayed Death Assay SOP", "format": "functional, organism-based", "design": "scale not given: in the data most compounds retested in dose-response had high values", "details": "concentration 4.99e-06 (unit not given; other assays of the set use mol/L)", "units": {"Percent Effect": "%"}, "values": [
      {"smiles": "Cn1nccc1-c1nnn2c1COC(CNCc1nccs1)C2.O=C(O)C(F)(F)F", "note": "(stereo unspecified)", "Percent Effect": -38.88},
      {"smiles": "COc1cc(CCC(=O)NCC2CC2)ccc1OCC(F)(F)F", "Percent Effect": -33.72},
      {"smiles": "Cc1cc(CN(C)c2nc(-c3ccccn3)nc3c2CCNCC3)n[nH]1", "Percent Effect": 68.42},
      {"smiles": "CN1CCN(C(=O)c2occc2CN2C(=O)Cc3ccccc32)CC1", "Percent Effect": 53.65},
      {"smiles": "Cc1ccc2c(n1)N(CCn1cccn1)CCN(S(C)(=O)=O)C2.O=C(O)C(F)(F)F", "Percent Effect": -106},
      {"smiles": "COC[C@@]12CCO[C@@H]1CCN(C(=O)Cc1ccc(C)cc1)C2", "Percent Effect": -64.19},
      {"smiles": "Cc1ccc(NC2CCN(C(=O)c3ccc(C#N)cc3)CC2)nn1", "Percent Effect": -90.82},
      {"smiles": "Cc1nn(C)cc1-c1cc(C(F)(F)F)nc(NC2CCCCC2)n1", "Percent Effect": -100.7},
      {"smiles": "CCC(O)(CNCc1ncc[nH]1)c1ccc(Br)cc1", "note": "(stereo unspecified)", "Percent Effect": 65.85},
      {"smiles": "Cn1cccc1C(=O)N1CCc2onc(Cn3cccn3)c2C1", "Percent Effect": -37.04},
      {"smiles": "O=C(O)c1cc(/C=C/c2ccccc2)ncn1", "Percent Effect": -169},
      {"smiles": "O=C1CC(c2ccncc2)c2c(c(C(=O)O)cn2-c2ccccc2)N1", "note": "(stereo unspecified)", "Percent Effect": -138.8},
      {"smiles": "Cc1cnccc1CN1CC[C@@](C)(O)[C@H](Oc2cccc(F)c2)C1", "Percent Effect": 38.73},
      {"smiles": "Cc1nc(-n2cnnc2)ccc1-c1cccc2c1CCNC2", "Percent Effect": 68.26},
      {"smiles": "O=C(c1ccco1)N1CC(S(=O)(=O)c2ccc(Cl)cc2)C1", "Percent Effect": -88.3},
      {"smiles": "CN(C)C(=O)COCC1CN(C2CCC2)Cc2ncn(C)c21.O=C(O)C(F)(F)F.O=C(O)C(F)(F)F", "note": "(stereo unspecified)", "Percent Effect": -81.18},
      {"smiles": "COc1ccc(N2CCN(C(=O)CCc3n[nH]c(C)n3)CC2=O)cc1", "Percent Effect": -47.6},
      {"smiles": "CN(Cc1nccn1CC(F)(F)F)C(=O)c1ccc(F)cc1F", "Percent Effect": -38.32},
      {"smiles": "Cn1cc(C2CCCN2C(=O)c2cnc(-c3ncccn3)s2)cn1", "note": "(stereo unspecified)", "Percent Effect": -23.4},
      {"smiles": "CN(C)CCN1CCN(C)c2nc(-c3ccccc3)ncc2C1=O", "Percent Effect": -20.71},
      {"smiles": "Cc1cc(=O)n2nc(Oc3cc(Cl)cc(Cl)c3)sc2n1", "Percent Effect": -6.381},
      {"smiles": "CNc1cc(C)nc(-c2cc(NC)nc3[nH]ccc23)n1", "Percent Effect": 49.01},
      {"smiles": "Cc1cc(F)ccc1CN1CCCC(O)(CN2CCCC2)C1", "note": "(stereo unspecified)", "Percent Effect": 66.53},
      {"smiles": "COCCN(Cc1sccc1C)C(=O)C1CCCN(C(N)=O)C1", "note": "(stereo unspecified)", "Percent Effect": -77.34},
      {"smiles": "CN1CCC(N(C)C[C@H]2CC[C@@H](Cc3cccc(CO)c3)O2)CC1", "Percent Effect": -136},
      {"smiles": "CN1CCN(c2ccccc2NC(=O)c2ccco2)CC1", "Percent Effect": 31.7},
      {"smiles": "CCCNc1ccc(C(=O)NCCc2ccc(Cl)cc2)cn1", "Percent Effect": -35.94},
      {"smiles": "O=C(CCN1CCCC1C1CCCCC1)N1CCc2sccc2C1", "note": "(stereo unspecified)", "Percent Effect": 58.84},
      {"smiles": "Cc1cnc(-n2cnnc2)c(-c2cccc3c2CCNC3)c1", "Percent Effect": -33.7},
      {"smiles": "CNc1ncc(CN(C)c2nc(C3CCCC3)nc3c2cnn3C)cn1", "Percent Effect": -13.34},
      {"smiles": "Cc1ccc([C@H]2CN(C(=O)C3CCC3)C[C@@H]2N)o1", "Percent Effect": -3.638},
      {"smiles": "Cc1ccc(CNCc2c[nH]nc2C(C)(C)C)c(OC2CCOC2)c1", "note": "(stereo unspecified)", "Percent Effect": 54.5},
      {"smiles": "O=C(O)C(F)(F)F.O=C(c1ccnnc1)N1C[C@@H]2C[C@@H](c3nc(C4CC4)cs3)O[C@@H]2C1", "Percent Effect": -41.35},
      {"smiles": "CCc1nc(CNc2ccc(F)c(F)c2)no1", "Percent Effect": -20.9},
      {"smiles": "Cc1ccccc1CNCc1cc(Cl)ccc1O", "Percent Effect": 74.83},
      {"smiles": "CCC(=O)Nc1cccc(OCC(=O)N(C)CCCC2CCCO2)c1", "note": "(stereo unspecified)", "Percent Effect": -128},
      {"smiles": "Cn1nc(-c2ccccc2)c(Cl)c1C(=O)O", "Percent Effect": 13.43},
      {"smiles": "Cc1nc(CN2CCC(N(C)Cc3noc(C4CC4)n3)C2)oc1C", "note": "(stereo unspecified)", "Percent Effect": -157.8},
      {"smiles": "Cc1nc(CCNc2nc(N(C)C)nc3c2CCCC3)cc(=O)[nH]1", "Percent Effect": -16.34},
      {"smiles": "CC(C)COCCNC1CCN(c2ccccn2)CC1", "Percent Effect": 60.11},
      {"smiles": "CSc1ccc(-c2nc(CN3C[C@@H](C)NC[C@@H]3C)c(C)o2)cc1", "Percent Effect": -63.77},
      {"smiles": "Cc1cc(C(C)NCCN2CCC(N(C)C)CC2)c(C)s1", "note": "(stereo unspecified)", "Percent Effect": 81.06},
      {"smiles": "CNC(=O)N(C)CC1(c2ccc(Br)cc2)CC1", "Percent Effect": -138.2},
      {"smiles": "Cc1ccc(C(CNCc2ncc[nH]2)N2CCOCC2)s1", "note": "(stereo unspecified)", "Percent Effect": 32.72},
      {"smiles": "O=C(O)C(F)(F)F.O=C1[C@H]2CN(S(=O)(=O)c3ccccc3)C[C@H]2CN1Cc1cccnc1", "Percent Effect": 0.7029},
      {"smiles": "CC(=O)Nc1ccc(CNc2cccc(CS(C)(=O)=O)c2)cc1", "Percent Effect": -47.89},
      {"smiles": "Fc1ccc(C2(CNC3=NCCCN3)CCC2)cc1.I", "Percent Effect": -5.202},
      {"smiles": "COc1ccc(CCNCc2ccco2)cc1OC", "Percent Effect": 3.158},
      {"smiles": "Cc1nnc(CN2CCN(Cc3nccn3C)CC2)n1C", "Percent Effect": -20.51},
      {"smiles": "CCc1nc(C(=O)N(CC)CC(=O)Nc2cc(Cl)ccc2C)c[nH]1", "Percent Effect": -127.3},
      {"smiles": "Fc1cccc(C2(CNC3CCCNC3)CCOCC2)c1", "note": "(stereo unspecified)", "Percent Effect": -89.15}
    ]}
  ]
}
